# In PubChem BioAssay (Tox21):
# Inconclusive results are not listed. Where a call stands in place of a potency, no number is given. Active and inactive are the calls of the source. Calls follow the shape of the dose curve; as a rule, active = well fitted activation curve with a large enough effect in the repeat runs; inconclusive = weak or mixed curves; inactive = flat fitted curve, though single readings scatter.
# Test: A CellTox Green Cytotoxicity Assay to monitor cytotoxicity in HEK293 cells - 32 hour (AID 1224881); also: nearly all actives have a fitted effect of over 40% in size
# Settings: CellTox Green fluorescence; series mostly up to 76.8 µM
# Description: National Center for Advancing Translational Sciences [NCATS]
# NIH Chemical Genomics Center [NCGC]
# U.S. Environmental Protection Agency [EPA]
# National Institutes of Environmental Health Sciences [NIEHS]
# National Toxicology Program [NTP]
# Cell-based models are critical for drug discovery. Determining the natural cytotoxic effects resulting from test compounds is an essential research activity. A CellTox Green Cytotoxicity Assay to monitor cytotoxicity in real time of continues cell culture during 40 hours of the compound treatment was used to screen Tox21 10K library compounds in Hek293 cells. CellTox Green Cytotoxicity Assay is a nonlytic, homogeneous, biofluorescent method to measure cytotoxicity in cell culture after experimental manipulation. The assay system uses a proprietary asymmetric cyanine dye that is excluded from viable cells but preferentially stains the dead cell's DNA. […] Viable cells produce no appreciable increases in fluorescence. Therefore, the fluorescence signal produced by the binding interaction with dead cell DNA is proportional to cytotoxicity.
# The mixture of Hek293 cell suspension and reagents were dispensed at 600cells/6 ul/well in 1536-well tissue culture treated black solid bottom plates using a Multidrop dispenser. After the assay plates were incubated at a 37 C/5% CO2 incubator for 5 hours, 23 nL of compounds dissolved in DMSO, positive and negative controls was transferred to the assay plate by a pintool work station. The plates were incubated at 37 C for 40 hours. The fluorescence intensity were measured at 0h, 8h, 16h, 24h, 32h and 40h time points using ViewLux plate reader during compound treatment.
row,Compound,Potency
1,NCCNCCNCCN,inactive
2,O=C(O)C1=NN(c2ccc(S(=O)(=O)O)cc2)C(=O)C1,inactive
3,N#CCC(=O)O,inactive
4,COc1ccc([C@@H]2CC(=O)c3c(O)cc(O[C@@H]4O[C@H](CO[C@@H]5O[C@@H](C)[C@H](O)[C@@H](O)[C@H]5O)[C@@H](O)[C@H](O)[C@H]4O)cc3O2)cc1OC,inactive
5,CCCCCCC(=O)O,inactive
6,CC(C)c1ccc(C(C)C)cc1,inactive
7,OC1CCCCC1,inactive
8,CC(=O)CC(=O)N(C)C,inactive
9,CC(COCC(C)OC(=O)c1ccccc1)OC(=O)c1ccccc1 (stereo not given),inactive
10,C[Si](C)(C)N[Si](C)(C)C,inactive
11,CN1Cc2c(N)cccc2C(c2ccccc2)C1 (stereo not given),inactive
12,COc1ccc(N)c(OC)c1,inactive
13,COC(=O)CCCCC(=O)OC,inactive
14,CC(=O)C(C)C,inactive
15,Brc1ccc(Oc2ccc(Br)cc2)cc1,inactive
16,O=C1C(N(CO)C(=O)NCO)N(CO)C(=O)N1CO (stereo not given),inactive
17,COCN(COC)c1nc(N(COC)COC)nc(N(COC)COC)n1,inactive
18,O=Cc1ccc(CO)o1,inactive
19,OB(O)O,inactive
20,CC/C(C)=N/O,inactive

row,Compound,Potency
1,Cc1ncc(CO)c(CO)c1O,inactive
2,CCc1cccc(O)c1,inactive
3,CC(C)(C)NC[C@H](O)COc1nsnc1N1CCOCC1,inactive
4,CC/C=C(\C(=O)N[C@@H]1C(=O)N2C(C(=O)OCOC(=O)C(C)(C)C)=C(COC(N)=O)CS[C@H]12)c1csc(N)n1,inactive
5,OCCOCCOCCOCCOCCO,inactive
6,O=c1n(CCCN2CCN(c3cccc(Cl)c3)CC2)nc2ccccn12,inactive
7,N[C@@H](Cc1cc(I)c(Oc2ccc(O)c(I)c2)c(I)c1)C(=O)O,inactive
8,CC(=O)c1nccs1,inactive
9,CCCN(CCC)C(=O)SCC,inactive
10,O=C(NCC1CCCCN1)c1cc(OCC(F)(F)F)ccc1OCC(F)(F)F (stereo not given),inactive
11,CC[N+](CC)(CC(=O)Nc1c(C)cccc1C)Cc1ccccc1,inactive
12,Nc1cccc(N)n1,inactive
13,CCOC(=O)CC(=O)OCC,inactive
14,Nc1nc(N)c2nc(-c3ccccc3)c(N)nc2n1,inactive
15,CC(O)CNCC(C)O (stereo not given),inactive
16,COC(=O)/C=C\C(=O)OC,inactive
17,O=C(Cl)c1ccc(C(=O)Cl)cc1,inactive
18,CC(=O)OC(C)(C)C1CC=C(C)CC1 (stereo not given),inactive
19,CCc1cccc(CC)c1N,inactive
20,CC(C)(CO)CO,inactive
